Measured values: ChEMBL document CHEMBL3988442, “University of Dundee, Small-Polar-MMV Screening Library” (2021)

Each compound was assayed against AMP-activated protein kinase, AMPK (Homo sapiens) (UniProt P54646+O43741+P54619+Q9UGJ0+Q9Y478+Q13131+Q9UGI9) (assay: AMP-dependent Kinase enzyme assay. An in vitro enzyme assay that detects ADP turnover that is directly proportional to AMPK activity. This uses naive AMPK that is activated during the assay with MK-8722). Conditions: 30 µM.
Format: functional
Set-up: scale not given: direction of the effect not stated beside the values
For `CSCCN1CCC(NC(=O)c2cccc(C3CCCNC3)c2)CC1` (stereo not drawn), the Percent Effect was -2.91%.
Compound `CC(NCC(=O)NCC(=O)Nc1ccc(F)cc1)c1cccs1` (stereo not drawn) has a Percent Effect of 8.16%.
Compound `N#Cc1ccc(SCCC(=O)O)cc1` has a Percent Effect of 6.5%.
`CCC(C)(CC(=O)OC)NCc1nc(C)no1` (stereo not drawn) was tested, and the Percent Effect was -1.72%.
Work on `Cc1nnc(SCCNc2cc(C3CC3)ncn2)s1` yielded a Percent Effect of 14.2%.
For `O=C(CCn1ccnc1)N1CCCC(n2cncn2)C1` (stereo not drawn), the Percent Effect was 11.8%.
Work on `Cc1cc(C)c(C#N)c(N2CCC3(CCCN(CCO)C3=O)C2)n1` (stereo not drawn) yielded a Percent Effect of 8.35%.
`CCn1c(C2CCCN2Cc2noc(C(C)(C)C)n2)nc2ccccc21` (stereo not drawn) was tested, and the Percent Effect was 13.4%.
`CC(C)c1cc(C(=O)NCCc2nc(-c3cccnc3)n[nH]2)[nH]n1` gave a Percent Effect of 57.4%.
With `COc1nccc(N2CC[C@@H](N3CCN(C)CC3)[C@H](O)C2)c1C#N` the Percent Effect was -9.72%.
`CN(C)S(=O)(=O)NC1CCCc2c1cnn2-c1ccc(C(C)(C)C)cc1` (stereo not drawn) showed a Percent Effect of 88.7%.
For `CCCS(=O)(=O)NCc1nc(C)cc(N2CCCC2)n1`, the Percent Effect was 4.77%.
`Cc1cc(CN(CC(N)=O)CC(C)C)on1` was tested, and the Percent Effect was -2.52%.
`O=C(OCC1CCCN1)c1cccc(NC(=O)c2ccco2)c1` (stereo not drawn) gave a Percent Effect of -4.3%.
Compound `CC(CNC(=O)c1cnc[nH]1)Oc1ccc(Cl)cc1` (stereo not drawn) has a Percent Effect of 4.75%.
`CN(Cc1ccc(C#N)cc1)C(=O)c1ccn(C)c(=O)c1` showed a Percent Effect of 5.01%.
`NCCc1cc(N2CCOCC2)nc(NC2CC2)n1` was tested, and the Percent Effect was 3.97%.
`CC(=O)Nc1ccc(Oc2cc(C)nc(C3CCNCC3)c2)cc1` showed a Percent Effect of 0.11%.
